Inconclusive results are not listed. A number with no mark means an inactive call. The source made the active and inactive calls. Calls come from the whole dose curve; as a rule, active = well fitted cell-killing curve with a large enough effect; inconclusive = small, poorly fitted or top-dose-only effect; inactive = no such curve, though single readings can be large or run the other way.

These results are taken from PubChem BioAssay (NCATS).

A short description of this experiment: qHTS of pediatric cancer cell lines to identify multiple opportunities for drug repurposing: Primary screen for Rh41 cells (AID 1347108).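 Note: luminescence drop marks cytotoxic hits; nearly all actives have a fitted effect of over 70% in size.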 The following applies: Rh41 rhabdomyosarcoma viability, CellTiter-Glo luminescence, 48 h; series mostly up to 46 µM. In outline:
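500-1,000 cells/well; 5 h pre-incubation 37 °C/5% CO2; compound pinned; 48 h; CellTiter-Glo, 15 min RT; luminescence. MIPE 11-pt from 0.78 nM, NPC 8-pt from 0.59 nM final. Bortezomib 2.3 µM final as positive control.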
For `COc1ccccc1OCC(O)CO` (stereo not drawn), the call was inactive.

Take `O=C(O)Cn1c(C(=O)Nc2nc(-c3ccccc3Cl)cs2)cc2ccccc21`: the compound was called inactive.

For `N[C@@H](Cc1ccc(O)cc1)C(=O)O`, the activity change, negative = cytotoxic was 24.2% [at 9.22 µM].

Take `Nc1ncnc2c1ncn2[C@@H]1O[C@H](COP(=O)(O)O)[C@@H](O)[C@H]1O`: the compound was classed as inactive.

Regarding `Cc1c(NC(C)C)c(=O)n(-c2ccccc2)n1C`, the call was inactive.

As for `CC(=O)N[C@@H](Cc1ccc(O)cc1)C(=O)O`, the compound was called inactive.

Take `CN1C(=O)CC(c2ccccc2)C1=O` (stereo not drawn): the compound was called inactive.

`O=C(O)Cc1cn(-c2ccccc2)nc1-c1ccc(Cl)cc1`: the call was inactive.

Consider `CC[N+](C)(CC)CCOC(=O)C1c2ccccc2Oc2ccccc21`, for which the result was inactive.

Regarding `COc1ccc(C(=O)NCc2ccc(OCCN(C)C)cc2)cc1OC`, the compound was classed as inactive.

On to `C[N+](C)(C)CC[N+]1(C)Cc2c(Cl)c(Cl)c(Cl)c(Cl)c2C1`, for which the result was inactive.

Take `Cc1onc(-c2ccccc2)c1-c1ccc(S(N)(=O)=O)cc1`: the call was inactive.

For the compound `COC(=O)c1cccnc1`, the compound was called inactive.

For the compound `CCCC(O)C(CC)CO` (stereo not drawn), the outcome was inactive.

With `CCOC(=O)[C@H](CCc1ccccc1)N[C@@H](C)C(=O)N1Cc2cc(OC)c(OC)cc2C[C@H]1C(=O)O`, the result was inactive.

As for `O=c1[nH]c2cc(C(F)(F)F)c(N3CCOCC3)cc2n(CP(=O)(O)O)c1=O`, the outcome was inactive.

In the case of `CC(=O)N[C@@H](CC(C)C)C(=O)O`, the compound was classed as inactive.

Turning to `O=C(O)COC(=O)Cc1ccccc1Nc1c(Cl)cccc1Cl`, the compound was called inactive.

`CC(O)CCCCn1c(=O)c2c(ncn2C)n(C)c1=O` (stereo not drawn): the result was inactive.

Turning to `NS(=O)(=O)c1cc2c(cc1C(F)(F)F)NCNS2(=O)=O`, the result was inactive.

Regarding `Cc1ccsc1/C=C/C1=NCCCN1C`, the compound was classed as inactive.

On to `O=C(c1ccccc1)C(O)c1ccccc1` (stereo not drawn), for which the outcome was inactive.

For the compound `COc1ccc(-c2cc(=O)c3c(O)cc(O[C@@H]4O[C@H](CO[C@@H]5O[C@@H](C)[C@H](O)[C@@H](O)[C@H]5O)[C@@H](O)[C@H](O)[C@H]4O)cc3o2)cc1O`, the result was inactive.

For the compound `C1CCN2C[C@@H]3C[C@@H](CN4CCCC[C@@H]34)[C@H]2C1`, the result was inactive.

For `COCC(=O)Nc1c(I)c(C(=O)NCC(O)CO)c(I)c(C(=O)N(C)CC(O)CO)c1I` (stereo not drawn), the outcome was inactive.

On to `O=S1(=O)OC(c2ccc(O)cc2)(c2ccc(O)cc2)c2ccccc21`, for which the outcome was inactive.

Turning to `CC1CC(OC(=O)c2ccccc2O)CC(C)(C)C1` (stereo not drawn), the call was inactive.

Regarding `O=C(CCBr)N1CCN(C(=O)CCBr)CC1`, the compound was classed as inactive.

For `Cc1c(C)c2c(c(C)c1OC(=O)c1cccnc1)CC[C@@](C)(CCC[C@H](C)CCC[C@H](C)CCCC(C)C)O2`, the call was inactive.

`CCCCCC(N)=O`: the result was inactive.

For the compound `NNc1nnc(NN)c2ccccc12`, the call was inactive.

For `CCCCCCCC(=O)OCC(O)CO` (stereo not drawn), the outcome was inactive.

`CN[C@@H]1[C@@H](O)[C@@H](O[C@@H]2[C@H](O)[C@H](O[C@H]3OC(CN)=CC[C@H]3N)[C@@H](N)C[C@H]2N)OCC1(C)O` (stereo partly drawn): the result was inactive.

In the case of `CCCCCC(C)N` (stereo not drawn), the call was inactive.

As to `O=C(/C=C/c1ccc(O)c(O)c1)O[C@@H]1C[C@@](OC(=O)/C=C/c2ccc(O)c(O)c2)(C(=O)O)C[C@@H](O)[C@@H]1O`, the result was inactive.

Consider `NNC(=O)CP(=O)(c1ccccc1)c1ccccc1`, for which the result was inactive.

On to `Cn1cc(C(=O)[C@@H]2CCc3nc[nH]c3C2)c2ccccc21`, for which the result was inactive.

Take `O=C1c2ccccc2C(=O)C1c1ccc(Br)cc1`: the call was inactive.
